The record followed here is PubChem BioAssay.

Active and inactive are the calls of the source.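 How the source made its calls, unless noted: active means inhibition at or above 50% at 10 µM; inactive means inhibition below 50%.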

Assay [1] in a line: inhibitors of TNFa-induced NFkB p65 translocation, primary screen, imaging, HUVEC, MLSMR starter and 10KST1 sets (AID 438;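 active means inhibition above 20% together with a positive visual image hit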;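 further: compound added about 3h40 before a 20 min TNFalpha stimulation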;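 on inhibition: signal is the nuclear over cytoplasmic p65 intensity ratio per well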). As to conditions: HUVEC TNFa-induced p65 nuclear translocation; cell count: measured here: nuclei count (cytotoxicity indicator), at 2.08 µM; inhibition: at 2 µM, stronger effect = higher value, 0% TNFa-plus-vehicle, 100% no-TNFa wells.
Assay [2] is described as follows: inhibitors of mutant huntingtin aggregation, primary screen, imaging, exon1htt(103Q)mCFP cells, high-content imaging (AID 483;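 active means visual image review flags a hit and inhibition of aggregation exceeds 20%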;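 further: compound exposure lasted 3 days before fixation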;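 on nuclei count: percent of the per-plate median nuclei count of sample wells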). To be noted: exon1htt(103Q)mCFP cell line, aggregate imaging, at 2 µM; inhibition of aggregation: stronger effect = higher value; nuclei count: measured here: cell count, toxicity.
Assay [3] is described as follows: inhibitors of E-selectin induction by TNFa, primary screen, imaging, HUVEC, immunofluorescence, MLSMR starter and 10KST1 sets (AID 487;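 active means visually confirmed hit in the image check and inhibition above 20%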;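 on inhibition: signal is fraction of cell area covered by stained E-selectin grains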;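 on nuclei count: 100% = median nuclei count of all wells on the same plate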). As to conditions: HUVEC TNFalpha-induced E-selectin immunofluorescence imaging, at 2 µM; inhibition: stronger effect = higher value; nuclei count: measured here: cell number, toxicity.
In assay [4] the target is Voltage-gated potassium channel subunit beta-2 (Rattus norvegicus) (UniProt P62483). Put plainly: KvBeta enzyme negative modulators, primary screen, biochemical, NADPH fluorescence (AID 622;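 active means fluorescence slope higher than the sample average by over 3 SD, cut at about -0.22 in these data, passing the limit was not always enough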;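 further: slope of raw intensity against log time taken from 70 to 1610 s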). As to conditions: recombinant KvBeta, 4-cyanobenzaldehyde reduction, at 10 µM, stronger effect = higher value.
Voltage-gated potassium channel subunit beta-2 (Rattus norvegicus), sequence (P62483 whole entry, looked up): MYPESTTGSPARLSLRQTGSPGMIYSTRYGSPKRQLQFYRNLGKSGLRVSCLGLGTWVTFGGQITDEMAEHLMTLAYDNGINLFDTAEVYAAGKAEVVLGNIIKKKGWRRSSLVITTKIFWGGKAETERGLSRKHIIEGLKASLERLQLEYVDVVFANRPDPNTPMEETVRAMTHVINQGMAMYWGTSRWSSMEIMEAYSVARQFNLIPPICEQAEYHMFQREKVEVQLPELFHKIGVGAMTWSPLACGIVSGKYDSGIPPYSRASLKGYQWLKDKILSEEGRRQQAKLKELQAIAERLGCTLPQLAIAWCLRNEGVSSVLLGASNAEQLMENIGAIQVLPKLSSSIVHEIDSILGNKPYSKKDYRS
Assay [5] shares this target. Put plainly: KvBeta positive modulators, primary screen, biochemical, NADPH fluorescence (AID 623;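 active means NADPH fluorescence slope more negative than the mean of all samples by about 3 SD, 99.7% confidence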;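 further: fluorescence intensity change per second fitted from 20 to 320 s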). As to conditions: Recombinant KvBeta, NADPH fluorescence decrease slope, 10 min; at 10 µM; stronger effect = lower value.
Assay [6] deals with Alpha-2C adrenergic receptor (Homo sapiens) (UniProt P18825). Put plainly: modulators of alpha2C/GIRK thallium flux, primary screen, cell-based, HEK293 alpha2C/GIRK1/2 (AID 624;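 active means fluorescence slope after compound addition differing from the mean of all screened samples at 99.7% confidence, in either direction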;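 further: slope of fluorescence ratio to pre-addition baseline per second over 15 to 24 s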). To be noted: thallium flux BTC fluorescence, at 10 µM, actives lie on both sides.
Alpha-2C adrenergic receptor (Homo sapiens), sequence (P18825 whole entry, looked up): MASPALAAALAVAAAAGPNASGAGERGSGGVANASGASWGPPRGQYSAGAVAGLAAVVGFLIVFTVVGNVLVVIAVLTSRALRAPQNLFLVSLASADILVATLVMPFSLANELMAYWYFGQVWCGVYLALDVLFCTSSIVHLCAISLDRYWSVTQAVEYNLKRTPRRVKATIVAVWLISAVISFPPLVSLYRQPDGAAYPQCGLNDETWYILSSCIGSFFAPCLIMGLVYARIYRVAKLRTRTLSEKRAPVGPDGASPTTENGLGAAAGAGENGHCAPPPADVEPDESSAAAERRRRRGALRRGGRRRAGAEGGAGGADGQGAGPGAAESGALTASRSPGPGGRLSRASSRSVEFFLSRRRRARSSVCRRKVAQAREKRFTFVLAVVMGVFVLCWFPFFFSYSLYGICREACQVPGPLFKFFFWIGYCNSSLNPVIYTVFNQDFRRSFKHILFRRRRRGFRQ
The nature of assay [7]: inhibitors of Sendai virus-induced IRF3 signaling, primary screen, TLR/RLR signaling modifier project, cell-based, Sendai virus stimulus, luciferase, 10K MLSCN set (AID 602276).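 Further: firefly luciferase from ISG56 promoter only with Renilla not read in this screen; 0% = Sendai virus plus DMSO and 100% = medium plus DMSO without virus.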 As to conditions: HEK293 RL24 IRF3 luciferase reporter, at 10 µM, stronger effect = higher value. A general note: Reporter assays use an easily measured gene product as a stand-in for the process of interest.

Assay [8] in a line: inhibitors of poly I:C-induced TLR3 signaling, primary screen, cell-based, poly I:C stimulus, luciferase, 10K MLSCN set (AID 602277;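 active means inhibition of the reporter signal at or above 50%; inactive means inhibition below 50%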). To be noted: HEK293-TLR3 RL24 IRF3 luciferase reporter, at 10 µM, stronger effect = higher value.

Broadly, the inhibition is the relative decrease from the control value, in per cent. For the molecule `COc1cc(NS(=O)(=O)N2CCCC2)cc(OC)c1OC`, the cell count in assay [1] was 712. Besides, the inhibition in assay [1] was 0.7% (inactive); in assay [3], -115% (inactive); in assay [7], 7.48% (inactive); in assay [8], 16.9% (inactive). For the same molecule, in assay [2], the inhibition of aggregation was 9% (inactive). The values for the nuclei count in assay [2] and in assay [3] were 95.3% and 128%, respectively. Moreover, the fluorescence slope in assay [4] was -0.498 (inactive). The NADPH fluorescence slope in assay [5] was -1.9e-05 (inactive). Also, the slope in assay [6] was 0.00502 (inactive).

Regarding `CCN1CCN(Cc2nc3c(c(=O)n(C)c(=O)n3C)n2CC(=O)c2ccccc2)CC1`, the cell count in assay [1] turned out to be 465. Also, the inhibition in assay [1] was -1.8% (inactive); in assay [3] it was -9.3% (inactive); in assay [7] it was 6.82% (inactive); in assay [8] it was 38.5% (inactive). Also, the inhibition of aggregation in assay [2] was -8.6% (inactive). The nuclei count in assay [2] is 89.6%; in assay [3], 106%. For the same molecule, the fluorescence slope in assay [4] is -0.556 (inactive). The NADPH fluorescence slope in assay [5] is -3e-05 (inactive). In addition, the slope in assay [6] was 0.00683 (inactive).

Regarding `O=C(Nc1ccon1)c1csc2c1CCCC2`, the cell count in assay [1] turned out to be 332. Further, the inhibition is 1.2% (inactive) in assay [1], -52.8% (inactive) in assay [3], -0.246% (inactive) in assay [7] and 11.9% (inactive) in assay [8]. For the same molecule, the inhibition of aggregation in assay [2] is -60% (inactive). Moreover, the nuclei count worked out at 104% in assay [2] and 107% in assay [3]. Besides, the fluorescence slope in assay [4] was -0.396 (inactive). In addition, the NADPH fluorescence slope in assay [5] is -5.9e-05 (inactive). Moreover, in assay [6], the slope was 0.00515 (inactive).

With `COc1nc(NCCc2ccc(OC)c(OC)c2)nc(NC(C)(C)CO)n1`, the cell count in assay [1] worked out at 336. Besides, the inhibition was -1.4% (inactive) in assay [1], -7% (inactive) in assay [3], 15.5% (inactive) in assay [7] and 11.8% (inactive) in assay [8]. The inhibition of aggregation in assay [2] is 13.7% (inactive). The nuclei count in assay [2] turned out to be 97.3%; in assay [3], 108%. In assay [4], the fluorescence slope is -0.496 (inactive). Further, in assay [5], the NADPH fluorescence slope is -1.3e-06 (inactive). The slope in assay [6] was 0.00642 (inactive).

Consider `CCOC(=O)c1ccc(N(CC(=O)NC2CCCC2)C(=O)CNC(=O)c2ccco2)cc1`, for which the cell count in assay [1] came to 626. In addition, the inhibition in assay [1] was -7.8% (inactive); in assay [3], -11.3% (inactive); in assay [7], 15.3% (inactive); in assay [8] it was 18.5% (inactive). In addition, in assay [2], the inhibition of aggregation was 5.5% (inactive). Moreover, the results for the nuclei count in assay [2] and in assay [3] were 79.3% and 105%, respectively. For the same molecule, the fluorescence slope in assay [4] is -0.508 (inactive). Besides, the NADPH fluorescence slope in assay [5] was -5.1e-05 (inactive). Moreover, the slope in assay [6] is 0.0066 (inactive).

As to `CCN(Cc1cc2ccccc2[nH]c1=O)S(=O)(=O)c1ccccc1`, the cell count in assay [1] came to 642. In addition, the inhibition in assay [1] is 7.5% (inactive); in assay [3] it was 38.9% (inactive); in assay [7], 12.2% (inactive); in assay [8], 5.79% (inactive). Moreover, in assay [2], the inhibition of aggregation is 9.9% (inactive). The nuclei count in assay [2] and in assay [3] was 104% in each case. In assay [4], the fluorescence slope was -0.627 (inactive). Further, the NADPH fluorescence slope in assay [5] is 1.2e-05 (inactive). In assay [6], the slope was 0.00647 (inactive).

On to `Cc1cc(C)nc(SCCS(=O)Cc2ccc(Cl)cc2)n1` (centres undefined), for which the cell count in assay [1] was found to be 306. Also, the inhibition in assay [1] is -3.8% (inactive); in assay [3] it was 32.1% (inactive); in assay [7] it was 5.96% (inactive); in assay [8], 8.92% (inactive). The inhibition of aggregation in assay [2] was -16.7% (inactive). In addition, the nuclei count turned out to be 108% in assay [2] and 95% in assay [3]. The fluorescence slope in assay [4] was -0.503 (inactive). Further, in assay [5], the NADPH fluorescence slope is 6.2e-06 (inactive). In addition, the slope in assay [6] is 0.00559 (inactive).

Take `O=C(Cn1cnc2c(cnn2-c2ccc(F)cc2)c1=O)N1CCCc2ccccc21`: the cell count in assay [1] was 427. Besides, the inhibition in assay [1] is 1.5% (inactive); in assay [3] it was -61.6% (inactive); in assay [7], 11.3% (inactive); in assay [8] it was 6.11% (inactive). The inhibition of aggregation in assay [2] was 2.1% (inactive). In addition, the nuclei count in assay [2] stood at 104%; in assay [3], 110%. Moreover, the fluorescence slope in assay [4] was -0.628 (inactive). Also, in assay [5], the NADPH fluorescence slope is -5.2e-05 (inactive). The slope in assay [6] is 0.00385 (inactive).

On to `CN1CCN(C(=O)c2ccc(CS(=O)(=O)c3c(Cl)cccc3Cl)o2)CC1`, for which the cell count in assay [1] is 652. For the same molecule, the inhibition was -0.5% (inactive) in assay [1], -24.1% (inactive) in assay [3], 16.8% (inactive) in assay [7] and 24.4% (inactive) in assay [8]. Also, the inhibition of aggregation in assay [2] is 11.9% (inactive). The nuclei count in assay [2] came out at 96.9%; in assay [3] it was 137%. Moreover, the fluorescence slope in assay [4] is -0.515 (inactive). The NADPH fluorescence slope in assay [5] is -2.9e-05 (inactive). Moreover, in assay [6], the slope is 0.00604 (inactive).

Consider `O=C(NCN1CCCCC1)c1cccnc1`, for which the cell count in assay [1] amounted to 327. The inhibition in assay [1] is 7% (inactive); in assay [3] it was -20% (inactive); in assay [7], 5.02% (inactive); in assay [8] it was 35.7% (inactive). Also, in assay [2], the inhibition of aggregation was -1.5% (inactive). The results for the nuclei count in assay [2] and in assay [3] were 87.9% and 92.8%, respectively. For the same molecule, the fluorescence slope in assay [4] was -0.488 (inactive). The NADPH fluorescence slope in assay [5] is -4.4e-05 (inactive). Further, the slope in assay [6] is 0.00701 (inactive).

For `N#CC1=C(N)OC(c2ccccc2)=C(C#N)C1c1ccc2c(c1)OCO2` (centres undefined), in assay [1], the cell count turned out to be 609. Moreover, the inhibition in assay [1] is -19.6% (inactive); in assay [3], 29.2% (inactive); in assay [7], -16.2% (inactive); in assay [8], 10.8% (inactive). For the same molecule, in assay [2], the inhibition of aggregation was 6% (inactive). Also, the nuclei count is 112% in assay [2] and 96.1% in assay [3]. For the same molecule, the fluorescence slope in assay [4] was -0.482 (inactive). Moreover, the NADPH fluorescence slope in assay [5] was -9.1e-05 (inactive). The slope in assay [6] is 0.00651 (inactive).

With `COc1ccc(N2CCN(Cc3nc4c(c(=O)[nH]c(=O)n4C)n3CC(C)=O)CC2)cc1`, the cell count in assay [1] was 682. In addition, the inhibition was 0.5% (inactive) in assay [1], -37.3% (inactive) in assay [3], 4.33% (inactive) in assay [7] and 29.5% (inactive) in assay [8]. In addition, the inhibition of aggregation in assay [2] was -29.1% (inactive). For the same molecule, the figures for the nuclei count in assay [2] and in assay [3] were 126% and 119%, respectively. In addition, the fluorescence slope in assay [4] is -0.578 (inactive). Moreover, in assay [5], the NADPH fluorescence slope is -2.9e-05 (inactive). For the same molecule, in assay [6], the slope is 0.00484 (inactive).

For the molecule `COCCn1nnnc1C(c1cc2cc(OC)ccc2[nH]c1=O)N1CCC(Cc2ccccc2)CC1` (centres undefined), the cell count in assay [1] was determined as 247. For the same molecule, the inhibition in assay [1] was -3.5% (inactive); in assay [3] it was -39.9% (inactive); in assay [7] it was 14.4% (inactive); in assay [8], 30.6% (inactive). The inhibition of aggregation in assay [2] is -2.5% (inactive). Besides, the nuclei count in assay [2] was 88.5%; in assay [3], 117%. Also, the fluorescence slope in assay [4] is -0.359 (inactive). In addition, the NADPH fluorescence slope in assay [5] is 1.6e-05 (inactive). Besides, in assay [6], the slope is 0.00322 (inactive).

Regarding `CCOC(=O)N1CCC(N(CCCOC)C(=O)Nc2ccc(CC)cc2)CC1`, the cell count in assay [1] is 574. Moreover, the inhibition is 2.2% (inactive) in assay [1], 12.1% (inactive) in assay [3], 4.87% (inactive) in assay [7] and 9.22% (inactive) in assay [8]. Also, in assay [2], the inhibition of aggregation was -21.3% (inactive). Further, the nuclei count in assay [2] was determined as 106%; in assay [3], 93.2%. Also, in assay [4], the fluorescence slope was -0.531 (inactive). The NADPH fluorescence slope in assay [5] is -2.6e-05 (inactive). Also, the slope in assay [6] is 0.00487 (inactive).
